In the emibetuzumab library of Makowski et al. (2022):
Some of the results follow. How many sequences the whole screen found active is unknown.

B1: VH:VL chains; a variant is named by its letters at X, in order (parent)
chain 1: QVQLVQSGAEVKKPGASVKVSCKASGYTFTDYXMHWVRQAPGQGLEWMGXVNPNXXXTTYNQKFEGRVTMTTDTSTSTAYMELRSLRSDDTAVYYCARXNXLDXWGQGTTVTVSS
chain 2: DIQMTQSPSSLSASVGDRVTITCSVSSSVSSIYLHWYQQKPGKAPKLLIYSTSNLASGVPSRFSGSGSGTDFTLTISSLQPEDFATYYCQVYSGYPLTFGGGTKVEIK

Variants of: B1
Assay: yeast display scFab, FACS + sequencing
Settings: with MET
In short: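 A heavy-chain CDR mutant scFab library on yeast was enriched magnetically with HGFR-Fc-coated Protein A beads for two rounds and then by FACS after labelling with 1 nM HGFR-Fc and anti-Myc in PBSB with 1% milk for 3 h at room temperature, gating the top 50% antigen-positive cells. Antigen binding was judged positive if a sequence turned up in both antigen-positive deep-sequencing samples and negative if it turned up only in the input.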

Variant	antigen binding call
SARGGYWY	no binding
YRKGGAAY	binds
YRRKGAAY	binds
YRRRGAAY	binds
YRKGGDLY	no binding
SRKEGAAY	no binding
DARGGAVY	no binding
YRRGGAAY	binds
STGRADWA	no binding
SEARSALV	no binding
DEGGTSGV	no binding
FKKGSAAV	binds
DKEGGAAV	no binding
FKKGDAVS	no binding
FKKGSAVV	binds
FKKGSYVF	no binding
VAGGDDVF	no binding
DEGKAAGS	no binding
YRRRGASA	binds
YRRRGVSA	binds
VTGRAALA	no binding
SERRDVLY	no binding
DRAGDDWA	no binding

Variant	antigen binding call
VTETGSLV	no binding
YRGGDSAS	binds
FRGRDFVS	no binding
DRGRDDGS	no binding
YRGRDSAS	binds
SAKRDSAS	no binding
VTGGDSAS	no binding
YRGGDDSS	no binding
YRGRDSVS	binds
YRTRDSAS	binds
DAKRDSAS	no binding
VEAGDDSA	no binding
SEARSDVY	no binding
YTEGDFAV	no binding
VGRGNVGV	no binding
YRGEGSAS	binds
DATGGDVD	no binding
SKERGDAA	no binding
SKGASAWA	no binding
SEKGGSSA	no binding
SKKRGASA	binds
SEGRGAAA	no binding
SKKRGAWY	binds

Variant	antigen binding call
SKGEGDWA	no binding
SKKRGAWA	binds
SKKRGAAA	binds
SKTKSSSA	no binding
SKERGDWY	no binding
SKKTGDLY	no binding
VEKEGDGS	no binding
YAAKNDGA	no binding
YEGGADVV	no binding
YRRGGAGY	binds
YRRGGSGY	binds
VAGTGDLY	no binding
VTTRASGD	no binding
VRTRASVD	binds
VRERSSVD	no binding
VRTRAAVD	binds
VRAGADVD	no binding
VTTRAAVS	no binding
YTAGSDGV	no binding
VKGEGYGA	no binding
VKGRGYGA	binds
YKGRGYGA	binds
VAGAGYGA	no binding

Variant	antigen binding call
VRKKGYVY	no binding
VRRGDAGY	binds
VKAKDAGY	no binding
VRAKGAGY	binds
VRRGDVGV	no binding
VRRGDDVY	no binding
VEGGGSSV	no binding
DREEGDWA	no binding
VRGGDAAS	binds
VRGGDAVY chain 1 G44D	no binding
VRGGDAVS	binds
VAGGDAVA	no binding
VEGGGAAS	no binding
VRGRDDSA	no binding
VRGRDAVS	binds
VRGGDDGS	no binding
DRGGDAVA	no binding
VRGKAAVS	no binding
VRGGDAVA	binds
VAGGDAAA	no binding
DTGTGDWV	no binding
SEEEGDAV	no binding
VKGAGDLA	no binding

Variant	antigen binding call
VRRTDFVA	no binding
VGGTSDVA	no binding
VGGTDFVA	binds
VGGGADGA	no binding
VRRRSSLA	binds
VKRRSVGA	no binding
VKRATVLA	no binding
VKRRSSLA	binds
YRRESSGV	binds
YRRESSGY	binds
YRREGSGV	binds
DGERDYSD	no binding
YRERGAWV	binds
YRERGSWV	binds
VRERGSWV	binds
DREEGSWV	no binding
VRERGDWV	no binding
FRERGSWV	binds
VEEEGSWV	no binding
VTGEDAGD	no binding
YRGANSVF	binds
YRRGSSVF	binds
YRRGSSLF	binds

Variant	antigen binding call
YREEGDVF	no binding
YRGGGSVF	binds
VTGGDDSA	no binding
VAGTGSSA	no binding
VGGGADGV	no binding
VEGAASWV	no binding
AAGRAYGA	no binding
YRRGGSVF	binds
YRTGAASD	binds
YRGAASSD	binds
YAGGTSSD	no binding
YRTGASSD	binds
YRRAADSD	no binding
DETGGSSD	no binding
YRTGAAAD	binds
SEARSSGY	no binding
VTGEDSSD	no binding
DRGGDDAD	no binding
FRGESSAD	binds
FRGGDSAD	binds
FRGESSWD	binds
DRGGDVSD	no binding
